# From PubChem BioAssay
# Compounds with a hit are over-represented: about 7% of the library has one in this group of screens.
# D3 antag – blocks the human D3 dopamine receptor | P35462 | D3R cells, DiscoveRx beta-arrestin luminescence, antagonist mode; hits give low values | max response, negative = inhibition, % | 360,000 tested, 2.5% active | AID 652054; in the data active = max response below about -50%; inconclusive = no clear call, values can overlap the other calls; note: % is set by controls: 0 for no effect and ±100 for the full control effect
# Target sequence (P35462 whole entry, looked up): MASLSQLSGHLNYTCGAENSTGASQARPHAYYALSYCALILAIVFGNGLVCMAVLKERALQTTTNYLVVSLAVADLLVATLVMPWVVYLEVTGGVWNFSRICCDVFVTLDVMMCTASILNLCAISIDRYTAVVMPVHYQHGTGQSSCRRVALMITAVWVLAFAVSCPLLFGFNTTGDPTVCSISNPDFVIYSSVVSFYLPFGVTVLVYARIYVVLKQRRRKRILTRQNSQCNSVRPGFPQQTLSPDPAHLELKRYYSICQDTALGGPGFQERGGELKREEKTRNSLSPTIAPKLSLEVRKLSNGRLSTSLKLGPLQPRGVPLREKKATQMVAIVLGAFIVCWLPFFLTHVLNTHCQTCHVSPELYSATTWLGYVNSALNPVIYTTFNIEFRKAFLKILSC
#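 Cells expressing the human receptor were seeded at 1500 cells/well, incubated overnight at 37 degrees C in 5% CO2, then exposed to library compounds with dopamine controls for 90 minutes at 37 degrees C before luminescent detection.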
# IL1B secr inh – inhibitors of inflammasome signaling (IL-1 beta secretion). activity change, % at 57.5 µM. THP-1 LPS/ATP IL-1B secretion, AlphaLISA, 16 h; hits give low values. 360,000 tested, 4.7% active; in the data active = activity change below about -50%; inconclusive = mostly about -30% to -49%; note: % is set by controls: 0 for no effect and ±100 for the full control effect
#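 THP-1 cells pretreated 1 hr with compounds (up to 57.5 uM final), then stimulated with LPS (250 ng/mL final) plus ATP (1.25 mM final); secreted IL-1B measured by AlphaLISA after 16 hr, decreased signal indicating inhibition.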
# ATXN2 expr inh – reduces ATXN2 reporter expression in HEK-293 cells. HEK-293 ATXN2-luciferase reporter, luminescence, 24 h. Potency, µM (series often up to 57 µM), for the others: at the highest dose activity change, negative = inhibition, most hits filed as inhibitors. 360,000 tested, 0.72% active. AID 1745845; note: potency is the fitted concentration of half-maximal effect; % is set by controls: 0 for no effect and ±100 for the full control effect; nearly all actives have a fitted effect of over 55% in size
#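 qHTS (up to 57 uM final) was run with 24 h compound exposure of reporter cells at 37 °C. Each well was multiplexed: SteadyGlo luminescence measured ATXN2-luciferase expression after a fluorogenic Gly-Phe-AFC viability readout (25 uM final).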
# D3 ag – D3 dopamine receptor (human) agonism; P35462; D3R DiscoveRx beta-arrestin cells, luminescence, 90 min; 410,000 tested, 0.58% active; max activation, %; in the data active = max activation above about 30%; note: 0% is about no effect
#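 Agonist mode: compounds and dopamine controls were applied to plated cells for 90 min at 37 degrees C after an overnight attachment at 1500 cells/well. Luminescent read-out followed 30 - 60 minutes at room temperature with DiscoveRx detection reagent.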
# a7 integrin act – activators of alpha7 integrin expression for muscular dystrophy | alpha7betagal myoblasts, beta-gal FDG fluorescence, 48 h | Potency, µM (top dose mostly 38.3 µM), for the others: at the highest dose activation, usual class: activators | 350,000 tested, 0.064% active | AID 624291;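 note: potency is the fitted concentration of half-maximal effect; 100% = response of the positive control SU9516; nearly all actives have a fitted effect of over 60% in size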
#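 alpha7betagal+/- myoblasts (passage 13, 250/well) treated 48 h at 37C with compounds at 1:260 dilution of DMSO stock. Lysed, then beta-galactosidase activity read as FDG fluorescence (ex 480/em 540) after 30 min, with pre-read for autofluorescence.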
# ATXN viability – reduces viability in counter-screen for ATXN expression inhibitors | S2 cells (HEK-293 line with an ATXN2-luciferase reporter) viability, CellTiter-Fluor protease fluorescence, 24 h | Potency, µM (titrated, usually from 56.7 µM), hits mostly cytotoxic | 400,000 tested, 0.49% active | AID 651635; note: potency is the fitted concentration of half-maximal effect; nearly all actives have a fitted effect of over 40% in size
# Active calls of the source: *; i = inactive; ? = inconclusive; / = no result given; [ ] = another dose, or the depositor's remark. Unless noted, calls come from the whole dose curve; as a rule, active = well fitted curve in the direction sought with a large enough effect; inconclusive = small, poorly fitted or top-dose-only effect, or another doubt; inactive = no such curve, though single readings can be large; an effect the other way counts as inactive or inconclusive.
SMILES,D3 antag,IL1B secr inh,ATXN2 expr inh,D3 ag,a7 integrin act,ATXN viability
Cc1cc(C)n(-c2nc(NCC(C)O)c3c4c(sc3n2)COC(C)(C)C4)n1 (stereo not given),-9,-9,12%,-10,-19%,i
CSc1ccc(OC2CCN(Cc3ccccc3)CC2)cc1,-51*,-4,-15%,-8,-26%,i
Cn1nnnc1Sc1ncnc2scc(-c3ccc(C#N)cc3)c12,/,/,10µM*,/,/,10µM*
CCOC(=O)c1c(C)n(-c2ccccc2)c2ccc(OC(=O)c3ccccc3NC(=O)C(C)C)cc12,/,/,?,8,/,?
COC(=O)CCc1ccc(OCC(O)CNC(C)C)cc1 (stereo not given),-14,3,-2%,0,/,i
Cc1cccc2c1Sc1ccc(Cl)cc1CC2N1CCNCC1 (stereo not given),-53*,-99*,?,-17,-81%,16µM*
CC(C)c1ccc(C2OC(CCc3ccccc3)Cc3[nH]c(=S)[nH]c(=O)c32)cc1 (stereo not given),-24,34,1%,3,/,i
CCOc1ccccc1CNC(=O)C1CCN(c2nnc(C)c3c(C)n(-c4ccc(C)cc4)nc23)CC1,2,-96*,?,-3,-54%,/
O=C(OCC(=O)N1c2ccccc2Sc2ccccc21)c1ccc[n+]([O-])c1,2,-5,-7%,2,35%,i
CCOc1cc(-c2ccc(OC(=O)c3ccc(OC)cc3)c(OC)c2)cc(=O)c2c(C)oc(C)c12,/,/,4%,-8,/,i
COc1ccc(C(C(=O)NC2CCCCC2)N(Cc2cccs2)C(=O)Cc2c[nH]c3ccccc23)cc1 (stereo not given),-8,-59*,?,-1,-46%,?
OC(COCc1cccs1)CN1CCCCCC1 (stereo not given),-11,-19,-2%,-4,2%,i
Cc1c(C(=O)N2CCOCC2)c(S(=O)(=O)Nc2ccc(Br)cc2F)c(C)n1C,-9,-23,-1%,-6,?,i
CCCCNC(=O)Nc1nc2ccccc2s1,11,-78*,47%,-5,9%,i
Cc1ccc(-n2cc(CNCCN3CCOC3=O)c(-c3cccc(C)c3)n2)cc1,-17,-66*,-22%[11.3 µM],-15,-22%,i
O=C(c1cccc(Cl)c1)c1nn(-c2ccccc2)c(=O)cc1C(F)(F)F,-5,-102*,25µM*,-16,19%,?
CCN(CCNC(=O)C1CCCN(Cc2nc(-c3ccc(OC)cc3)oc2C)C1)c1ccccc1 (stereo not given),11,-73*,?,-1,-17%[7.66 µM],?
CCOc1cc(CNCc2cccs2)cc(Br)c1OCC,-18,?,-21%,-13,-10%,i
COc1cc(/C=C2/SC(=O)N(CC(=O)N3CCCC3)C2=O)ccc1Oc1ccc([N+](=O)[O-])cn1,-1,-63*,-14%,0,-11%,i
Nc1nc2c(-c3ccc(Br)cc3)nnn2c2ccccc12,1,30,16%,-1,28%,i
C=C(C)CNC(=S)NNC(=O)CCn1c2ccc(Cl)cc2c2cc(Cl)ccc21,-11,-100*,-23%,-9,11%,?
CCC(=O)Nc1ccc2c(c1)nc(CCN1CCCCC1)n2C,-5,-4,-5%,-9,-59%,i
CCCCCCC(C)n1[nH]c(=O)c2c(C)cc(C)nc21 (stereo not given),-2,45,-8%,-26,6%,i
O=C(O)c1ccccc1C(=O)Nc1ccc(Oc2cccc3ccccc23)cc1,-1,24,1.6µM*,-6,-8%,i
O=C(Nc1nnc(-c2ccc(Cl)cc2)o1)Nc1ccccc1Cl,15,-29,-13%,-3,4%,i
SMILES,D3 antag,IL1B secr inh,ATXN2 expr inh,D3 ag,a7 integrin act,ATXN viability
CCN1CCCC1CNC(=O)C(=O)Nc1ccccc1 (stereo not given),3,-5,56%,-5,0%,i
CCOc1ccccc1OCC(=O)Nc1nnc(COC)s1,?,-1,3%,1,9%,i
CC1c2cc3c(cc2CCN1C(=O)c1ccc(Cl)cc1)OCCCO3 (stereo not given),-25,-59*,-24%,-2,-3%,i
CN(C)CCCN(C(=O)c1ccc(S(=O)(=O)N(C)Cc2ccccc2)cc1)c1nc2c(F)cccc2s1,-17,-96*,?,-14,-43%,i
Cc1ccc2nc3n(c(=O)c2c1)-c1ncccc1C(=O)NC3Cc1ccccc1 (stereo not given),-17,-5,-5%,0,9%,i
COC(=O)Nc1nc(-c2ccccc2)c(C(=O)c2ccccc2)s1,-28,33,-4%,0,-9%,?
Cc1cc(/C=N/NC(=O)c2ccsc2)c(C)n1-c1cnccn1,?,13,/,1,8%,i
CN1CCN(c2ccc(NC(=S)NC(=O)/C=C/c3ccco3)cc2)CC1,-21,-96*,1%,-2,-6%,?
O=C(CSc1n[nH]c(=O)n1C1CC1)NCc1ccccc1Cl,-6,2,-16%,-7,1%,i
Cc1cccc(-n2[nH]c3c4c(ccc3c2=O)C(=O)c2ccccc2C4=O)c1,-64*,-27,-6%,-5,4%,i
Cc1ccc2nc3c(c(Nc4ccc5c(c4)OCCO5)c2c1)CCC3,-19,-92*,-34%,-1,-53%,?
O=C(O)/C=C/C(=O)Nc1ccc(OC(F)(F)Cl)cc1,-22,-5,-6%,-1,1%,i
COc1ccc(-c2csc(NC(=O)c3ccccc3NS(=O)(=O)c3ccc(F)c(F)c3)n2)cc1,-13,-68*,7.1µM*,24,-71%,?
Cc1c(C)n(Cc2ccccc2)c2ccc(C(=O)OCCCN(C)C)cc12,-18,-109*,-31%,-25,-65%,?
O=C(NCCn1cc(SCc2ccccc2)c2ccccc21)c1cccs1,/,/,?,3,/,?
CS(=O)(=O)Nc1ccccc1NS(C)(=O)=O,-21,-58*,9%,-6,9%,i
O=C(Nc1ccccc1)C1=C[C@H](c2ccc(C(F)(F)F)cc2)C[C@H](OCCCCO)O1,-5,-23,22%,0,-8%,i
Cc1ccccc1N(C(=O)c1snc(C(N)=O)c1N)C(C(=O)NCc1ccccc1)c1ccc(O)cc1 (stereo not given),8,-100*,?,20,37%,?
